Compounds without any hit were thinned out: in the full panel of roughly 83,000, 20% have a hit.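 Plates (96-well) were seeded with cells, treated with compound at one concentration, and incubated for 48 hours before percent growth was determined.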 A number with no mark means an inactive call. Calls of active or inactive are those of the source. Rule for the calls: active = growth percent below 10; inactive = the rest.
Each molecule was assayed on DU-145 prostate (assay: NCI-60 one-dose screen, 48 h (100 = growth as untreated, 0 = no growth, -100 = all killed)). Conditions: 10 µM unless noted.
`COc1cc(/C=C\c2cc(OC)c(OC)c(OC)c2)cc(N/C=C\C(=O)c2cc(OC)c(OC)c(OC)c2)c1OC` gave a growth of 27.2%.
For `N#C[S-].[Au+].c1ccc(CN2[CH-]N(Cc3ccccc3)C(c3ccccc3)=C2c2ccccc2)cc1`, the growth was 23.6%.
In the case of `O=[N+]([O-])c1ccc(OP(=O)(CCl)N(CCCl)CCCl)cc1` (stereo not drawn), the growth was 110%.
Molecule `O=C1CC2(CC3(Cl)C(Cl)=C(Cl)C2(Cl)C3(Cl)Cl)C(=O)O1` (stereo not drawn) has a growth of 101%.
`COc1cc2c(cc1OCCCCCn1c(-c3ccco3)nc3ccccc31)N=C[C@@H]1CCCN1C2=O` was tested, and the growth was 29.3%.
In the case of `O=C(O)c1ccc([S-])cc1.[Au+].c1ccc(CN2[CH-]N(Cc3ccccc3)C(c3ccccc3)=C2c2ccccc2)cc1`, the growth was -47.2% (active).
For `N#C[Se]Cc1cc(-c2ccccc2)n(-c2ccc(S(N)(=O)=O)cc2)n1`, the growth was -85.6% (active).
For `COc1cc2c(cc1OCCCCn1c(-c3cccs3)nc3ccccc31)N=C[C@@H]1CCCN1C2=O`, the growth was 10.7%.
With `COc1ccc(/C=C\c2cc(OC)c(OC)c(OC)c2)cc1OCC(=O)Nc1nc2ccc(F)cc2s1` the growth was 30.2%.
`O=C(Nc1ccc([N+](=O)[O-])cc1)C(Cl)(Cl)Cl` was tested, and the growth was 96.7%.
With `C[CH2][Sn]([Cl])([Cl])[CH2]C.Oc1ccccc1C=NCCN=Cc1ccccc1O` the growth was 111%.
Molecule `C[N+]12CN3CN(CN(C3)C1)C2` has a growth of 119%.
In the case of `C[C@]12CC[C@@H]3c4ccc(Oc5nc(N6CC6)nc(N6CC6)n5)cc4CC[C@H]3[C@@H]1CCC2=O`, the growth was 7.1% (active).
In the case of `c1ccc(COc2ccc3[nH]cc(CCN(Cc4ccccc4)Cc4ccccc4)c3c2)cc1`, the growth was 98.8%.
Work on `[Au+].[N-]=C=O.c1ccc(CN2[CH-]N(Cc3ccccc3)C(c3ccccc3)=C2c2ccccc2)cc1` yielded a growth of 86.5%.
With `CC1=C(CCCNS(C)(=O)=O)C2=C(C)C3(CC3)[C@@](C)(O)C(=O)C2=C1` the growth was 4.13% (active).
In the case of `C[C@]12CC[C@H]3[C@@H](CC[C@]4(O)C[C@@H](O[C@@H]5O[C@H](CO)[C@@H](O[C@@H]6OC[C@@H](O)[C@H](O)[C@H]6O)[C@H](O)[C@H]5O)CC[C@]34C=O)[C@@]1(O)CC[C@@H]2C1=CC(=O)OC1`, the growth was -62.4% (active).
For `CN1C(=O)N[C@H]2[C@@H]3NC(=O)c4ccc(Br)n4[C@@H]3C[C@]21O`, the growth was -8.47% (active).
For `COC1OC(CO)C(O)C(O)[CH]1[Hg][O]C(C)=O` (stereo not drawn), the growth was 96.3%.
`OCc1ccc2c(c1)OCO2` showed a growth of 105%.
`Nc1nnnc2nc[nH]c12` was tested, and the growth was 3.72% (active).
For `CC1CCCC(C[N+](C)(C)C)C1=O` (stereo not drawn), the growth was 115%.
`CNC(=O)Oc1cccc(C(F)(F)F)c1` gave a growth of 128%.
`COc1cc2c(cc1OCCCn1c(-c3ccccn3)nc3ccccc31)N=C[C@@H]1CCCN1C2=O` gave a growth of 26%.
In the case of `CCCCCCCOC(C(=O)OCCN(CC)CC)(c1ccccc1)c1ccccc1`, the growth was 86.9%.
`CC(=O)OCC1O[C@@H]([S-])C(OC(C)=O)[C@H](OC(C)=O)[C@@H]1OC(C)=O.[Au+].c1ccc(CN2[CH-]N(Cc3ccccc3)C(c3ccccc3)=C2c2ccccc2)cc1` was tested, and the growth was 68.5%.
With `COc1ccc(C(=O)c2sc3nc4c(cc3c2N)N2CCC4CC2)cc1OC` the growth was 103%.
In the case of `CC(CC1CCCCC1)NCc1ccccc1` (stereo not drawn), the growth was 108%.
With `COc1ccc(/C=C\c2cc(OC)c(OC)c(OC)c2)cc1OCC(=O)Nc1nc2ccc(C(F)(F)F)cc2s1` the growth was 0.679% (active).
In the case of `O=C1CCC2(O)[C@@H]3Cc4ccc(O)c5c4[C@]2(CCN3Cc2ccoc2)C1O5` (stereo partly drawn), the growth was 106%.
`C/C(=C\c1cc(C(F)(F)F)nn1CCNC(=O)OC(C)(C)C)[C@@H]1C[C@@H]2O[C@]2(C)CCC[C@H](C)[C@H](O)[C@@H](C)C(=O)C(C)(C)[C@@H](O)CC(=O)O1` gave a growth of 63.2%.
`CC(C)CCC(=O)O[C@H]1CC[C@H]2[C@@H]3CCC4=CC(=O)CC[C@]4(C)[C@H]3CC[C@]12C` showed a growth of 96.5%.
In the case of `ClCCN(CCCl)Cc1ccc(Nc2ccnc3cc(Cl)ccc23)cc1`, the growth was 18.6%.
In the case of `COc1cc(NC(C)CCCNC2CN3CCC2CC3)c2ncccc2c1` (stereo not drawn), the growth was 112%.
Molecule `C=CCCCN=C=S` has a growth of 60.5%.
For `CCN(CC)CCOC(=O)C(OC(C)C)(c1ccccc1)c1ccccc1`, the growth was 98.8%.
`CCC1(C(C)C)C(=O)NC(=S)NC1=O` showed a growth of 115%.
Work on `CC[C@]12C=CCN3CC[C@]4(C(=C(C(=O)OC)C1)Nc1cc(OC)c(OC(C)=O)cc14)[C@@H]32` yielded a growth of 24.3%.

Source: PubChem BioAssay (NCI)
